# Experimental data taken from paper PMC4336329 (PLoS ONE, 2015).
# The whole screen tested about 310,000 compounds, of which about 14,000 (4.5%) showed an effect of 50% or more. Effects have a minus sign here. This excerpt belongs to a sample that is enriched for strong results.
# Target: human ether-à-go-go-related gene (hERG) potassium channel (human, UniProt Q12809)
# Experiment: primary screen, population patch clamp on CHO cells stably expressing hERG; higher = less effect of the substance
# 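Further: peak tail current of the secondary pulse compared with the same well before compound.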
# Chain of human ether-à-go-go-related gene (hERG) potassium channel (Q12809 whole entry, looked up): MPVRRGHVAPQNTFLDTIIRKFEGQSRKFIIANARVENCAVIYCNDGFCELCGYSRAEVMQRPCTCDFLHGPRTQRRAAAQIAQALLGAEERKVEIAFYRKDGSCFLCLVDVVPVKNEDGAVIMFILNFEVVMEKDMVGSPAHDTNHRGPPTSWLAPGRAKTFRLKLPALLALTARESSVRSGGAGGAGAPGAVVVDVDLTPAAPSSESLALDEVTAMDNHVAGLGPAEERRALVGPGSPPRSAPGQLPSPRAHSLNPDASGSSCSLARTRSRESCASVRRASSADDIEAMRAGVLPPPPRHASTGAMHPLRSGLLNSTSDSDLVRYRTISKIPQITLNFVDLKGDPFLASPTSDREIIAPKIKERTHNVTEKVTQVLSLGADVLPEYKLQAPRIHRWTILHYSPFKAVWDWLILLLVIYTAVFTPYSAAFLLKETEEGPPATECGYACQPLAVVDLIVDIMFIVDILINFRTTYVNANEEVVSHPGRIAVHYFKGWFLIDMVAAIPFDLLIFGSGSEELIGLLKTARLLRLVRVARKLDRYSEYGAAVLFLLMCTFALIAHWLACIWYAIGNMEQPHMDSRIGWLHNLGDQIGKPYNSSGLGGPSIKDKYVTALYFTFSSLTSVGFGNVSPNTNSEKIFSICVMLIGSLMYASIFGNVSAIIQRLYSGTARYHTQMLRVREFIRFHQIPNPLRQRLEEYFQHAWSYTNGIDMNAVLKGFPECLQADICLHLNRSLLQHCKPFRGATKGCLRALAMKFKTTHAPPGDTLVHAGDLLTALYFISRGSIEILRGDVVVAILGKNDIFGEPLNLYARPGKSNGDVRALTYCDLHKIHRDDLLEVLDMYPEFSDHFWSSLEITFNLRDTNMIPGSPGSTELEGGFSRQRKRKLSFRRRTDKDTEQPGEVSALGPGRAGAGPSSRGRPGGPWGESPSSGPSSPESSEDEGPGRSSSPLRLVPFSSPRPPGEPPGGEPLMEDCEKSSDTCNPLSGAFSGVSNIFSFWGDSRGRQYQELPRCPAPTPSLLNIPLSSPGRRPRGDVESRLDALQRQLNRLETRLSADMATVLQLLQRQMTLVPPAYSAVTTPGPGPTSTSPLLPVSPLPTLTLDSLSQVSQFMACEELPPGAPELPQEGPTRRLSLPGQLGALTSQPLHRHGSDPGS
row,Structure (SMILES),"hERG current change (%, negative = inhibition) at 10uM [%]"
1,Cc1ccc(C(=O)N/C(=C\c2ccccc2F)c2nc(=S)[nH][nH]2)cc1,14.4
2,NC(N)=N/N=C/c1ccc(N(c2ccccc2)c2ccccc2)cc1.O=[N+]([O-])O,-50.8
3,CC(Oc1ccc2ccc(=O)oc2c1)C(=O)NC1CCN(Cc2ccccc2)CC1 (centres unmarked),-75
4,COc1ccc(C2NC(=O)CCC2[N+](=O)[O-])c(OC)c1OC (centres unmarked),12.2
5,COCC(=O)N1CCCC(C(=O)c2ccc3c4c(cccc24)CC3)C1 (centres unmarked),-21.2
6,Cc1cccc(NC(=O)c2cc3c(=O)n4ccccc4nc3s2)c1,10.8
7,CCn1cc(C(=O)NCCN(CC(C)C)CC(C)C)c(=O)c2cc(S(=O)(=O)N3CCOCC3)ccc21,-14.1
8,O=C(Cc1c(Cl)cccc1Cl)N1CCN(Cc2ccccc2)CC1,-0.0324
9,COc1ccc2[nH]c3c(=O)n4c(nc3c2c1)SCC4,6.11
10,CCc1ccccc1NC(=O)CN1CCN(CC(=O)Nc2ccc(-c3ccccc3)cc2)CC1,-53.3
11,Cc1cccc(OCCCCCNCCO)c1,3.93
12,O=C(CN1CCN(S(=O)(=O)c2ccc(F)cc2)CC1)c1ccc(O)c(O)c1,-34.9
13,Cc1ccc(S(=O)(=O)N2CCN(CC(=O)N/N=C/C=C/c3ccccc3)CC2)cc1,-73.8
14,CCOC(=O)c1ccc(-c2c(-c3ccccc3OC)sc3cc4c(cc23)OCO4)cc1F,12.5
15,OC(CN1CCCCC1)Cn1c2ccc(Cl)cc2c2cc(Cl)ccc21 (centres unmarked),-29.6
16,Nc1nc(CSc2ccccn2)nc(Nc2ccccc2)n1,1.81
17,COc1ccc(N2CCN(CC(O)COC(C)(C)C)CC2)cc1.O=C(O)C(=O)O (centres unmarked),10.2
18,Cc1ccc(NC(=O)CSCC(=O)OCc2cc(=O)oc3cc(O)ccc23)c(C)c1,-53.2
19,CN1CCC(N(C)C(=S)NC(=O)c2cc(-c3cccc(Br)c3)nc3ccccc23)CC1,-15.3
20,CCN(CC)CCCNC(=O)CNC(=O)c1nn(-c2ccc(OC)cc2)c(=O)c2ccccc12,23.8
21,Cc1ccc2cc(C)c3nnc(SCC(=O)Nc4nc5c(s4)CCCC5)n3c2c1C,-53.8

row,Structure (SMILES),"hERG current change (%, negative = inhibition) at 10uM [%]"
1,Cc1cccn2c(=O)c3cc(C(=O)NCCN4CCOCC4)n(C)c3nc12,-3.18
2,COc1cccc(CC2(CO)CCCN(Cc3ccc(CO)o3)C2)c1 (centres unmarked),-7.04
3,COc1ccc(/C=C/C(=O)Oc2ccc(C)cc2)cc1,-14.4
4,O=C1OCC/C1=C\c1ccc(O)cc1,12.3
5,CCCC(c1nnnn1CCc1ccccc1)N1CCN(C(=O)c2ccco2)CC1 (centres unmarked),-49.3
6,O=C(c1ccc2nc(N3CCOCC3)sc2c1)N1CCCC1,-10.8
7,O=C(O)C(=O)O.O=C(c1cccc(F)c1)N1CCN(Cc2cccc(Br)c2)CC1,-48.6
8,COc1ccc(OCC(=O)N2CCN(CC3CC4C=CC3C4)CC2)cc1 (centres unmarked),-26.6
9,O=S(=O)(c1ccc(F)cc1)N1CCN(CCc2ccccc2)CC1,-8.48
10,CC(C)=CCN1CCN(Cc2ccc3nsnc3c2)CC1CCO (centres unmarked),-19.4
11,CN(C)CCNc1oc(COc2cccc(Cl)c2)nc1C#N,-16.1
12,COc1ccc(OCC(=O)NS(=O)(=O)c2ccccc2)cc1,15.3
13,O=C(CN1CCN(Cc2ccccc2)CC1)N1CCCc2c1c(=O)oc1ccc(O)cc21,-14
14,Cc1ccc([N+](=O)[O-])cc1S(=O)(=O)N1CCCC1,7.21
15,CCN1CCN(c2ccc([N+](=O)[O-])cc2C(=O)c2ccc(Cl)cc2)CC1,-72.8
16,Cc1[nH]c(=O)[nH]c1C(=O)CCCCC(=O)OCC(=O)Nc1ccccn1,12.3
17,COc1ccc(NC(=O)c2cc3c(s2)CCC(C)C3)cc1S(=O)(=O)N1CCOCC1 (centres unmarked),-19.1
18,CCOC(=O)C1CCCN(C(=O)c2cc(Nc3ccc(OC)cc3)nc3ccccc23)C1 (centres unmarked),-15
19,COC(=O)c1[nH]c2ccccc2c1NC(=O)CN1CCC(C(N)=O)(N2CCCCC2)CC1,-35.1
20,Cc1cccc(NC(=O)[C@@H](NC(=O)[C@@H]2Cc3ccccc3CN2)C(C)C)c1,-62.4
